{"source": "PubChem BioAssay AID1220", "about": "(Sanford-Burnham Center for Chemical Genomics, 2008)", "note": "The whole screen tested about 190,000 compounds, of which about 1,300 (0.68%) were called active. No stated cut-off is given here; in the data, active means inhibition above about 50%; inactive means the rest. The entries come from a sample that favours actives as a whole.", "data": [{"target": "Mannose-6-phosphate isomerase (Homo sapiens) (UniProt P34949)", "sequence (P34949 whole entry, looked up)": "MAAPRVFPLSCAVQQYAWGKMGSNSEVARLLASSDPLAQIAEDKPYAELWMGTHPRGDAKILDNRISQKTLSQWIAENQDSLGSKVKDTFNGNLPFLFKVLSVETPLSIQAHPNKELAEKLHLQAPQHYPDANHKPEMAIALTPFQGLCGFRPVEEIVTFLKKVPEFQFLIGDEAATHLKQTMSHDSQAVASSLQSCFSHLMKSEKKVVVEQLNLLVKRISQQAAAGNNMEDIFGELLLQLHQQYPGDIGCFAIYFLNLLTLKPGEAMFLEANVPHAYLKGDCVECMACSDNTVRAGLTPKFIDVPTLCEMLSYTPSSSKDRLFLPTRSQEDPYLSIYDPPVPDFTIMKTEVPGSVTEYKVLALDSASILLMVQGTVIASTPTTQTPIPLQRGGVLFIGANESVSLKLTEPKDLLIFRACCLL", "assay": "MPI inhibition at elevated mannose 6-phosphate – biochemical, fluorescence intensity, high mannose 6-phosphate, primary screen (AID 1220)", "conditions": "recombinant PMI enzyme, coupled fluorescence intensity; at 20 µM; hits give high values", "values": [{"smiles": "CC1CN(C)C(C)C/C1=N\\Oc1ccc([N+](=O)[O-])cc1", "note": "(centres undefined)", "inhibition": "-6.4% (inactive)"}, {"smiles": "Cc1cccc(C)c1NC(=O)CC1SC2=NCCN2C1=O", "note": "(centres undefined)", "inhibition": "6.8% (inactive)"}, {"smiles": "CC(C)(C)c1nnc(N/N=C/c2ccccc2O)n(N)c1=O", "inhibition": "-27.3% (inactive)"}, {"smiles": "O=C(NCc1ccccc1)C1=C[C@@H](c2ccccc2)C[C@@H](OCc2ccc(CO)cc2)O1", "inhibition": "61.7% (active)"}, {"smiles": "Cc1ccc(S(=O)(=O)NCC(=O)NCC(=O)OCC(=O)N2CC(=O)Nc3ccccc32)cc1C", "inhibition": "13.9% (inactive)"}, {"smiles": "COC(=O)c1ccc(NC(=O)COc2ccc(C3C(C#N)=C(N)Oc4c3ccc3ccccc43)cc2OC)cc1", "note": "(centres undefined)", "inhibition": "15.5% (inactive)"}, {"smiles": "CCOc1cc(NC(=S)NCC2CCCO2)c(OCC)cc1NC(=O)c1cccc(C)c1", "note": "(centres undefined)", "inhibition": "17% (inactive)"}, {"smiles": "COc1ccccc1CNc1nc2nc3c(c(=O)n2[nH]1)CCC3", "inhibition": "4.2% (inactive)"}, {"smiles": "O=C(CSc1cccc2cccc(Cl)c12)NC1=NCCS1", "inhibition": "51.9% (active)"}, {"smiles": "CC(C)OP(=O)(c1ccccc1)c1ccccc1", "inhibition": "-8.8% (inactive)"}, {"smiles": "CCc1ccccc1NC(=O)Nc1ccc(F)cc1F", "inhibition": "-2.1% (inactive)"}, {"smiles": "CCCCn1c(NC(=O)c2ccccc2)c(C#N)c2nc3ccccc3nc21", "inhibition": "54.7% (active)"}, {"smiles": "Cc1nc2c3cc(F)ccc3n(Cc3ccc(F)cc3)c2s1", "inhibition": "53.2% (active)"}, {"smiles": "CC(C)C(=O)Nc1cccc(-c2csc(-c3ccccc3)n2)c1", "inhibition": "11.9% (inactive)"}, {"smiles": "COC(=O)C1=C(C)N(CCc2ccc(OC)c(OC)c2)C(=O)C1", "inhibition": "-10.6% (inactive)"}, {"smiles": "COc1ccccc1-c1coc2cc(OC(=O)/C=C/c3ccccc3)ccc2c1=O", "inhibition": "57.1% (active)"}, {"smiles": "Cc1ccc(C(=O)/C=C/c2c[nH]c3ccccc23)cc1", "inhibition": "54.4% (active)"}, {"smiles": "CCOc1cc(/C=C2\\C(=O)N(Cc3ccco3)C(C)=C2C(=O)OC)ccc1O", "inhibition": "68.2% (active)"}, {"smiles": "CCOC(=O)c1c(C)nc2c(c1-c1ccccc1)C(=O)c1ccccc1-2", "inhibition": "-34.4% (inactive)"}, {"smiles": "CCCCCCNS(=O)(=O)c1ccc(OC)c(OC)c1", "inhibition": "5.6% (inactive)"}, {"smiles": "CC1=C(C#N)C(=O)NC(=O)/C1=C\\c1ccc(-c2ccc(C)cc2[N+](=O)[O-])o1", "inhibition": "48.6% (inactive)"}, {"smiles": "COc1ccc(N2C(N)=C(C#N)C(c3ccsc3)C3=C2CCCC3=O)c(OC)c1", "note": "(centres undefined)", "inhibition": "62% (active)"}, {"smiles": "Cc1ccc(-c2ccc(/C=N/N3C(=O)C4C5C=CC(CC5)C4C3=O)o2)c([N+](=O)[O-])c1", "note": "(centres undefined)", "inhibition": "33.2% (inactive)"}, {"smiles": "COc1cccc(-c2nnc(SCC(=O)Nc3cc(C)on3)n2C)c1", "inhibition": "-5.8% (inactive)"}, {"smiles": "CCOc1ccccc1-c1nc(-c2ccc(NC(=O)Cc3ccc(OC)cc3)cc2)no1", "inhibition": "-5.8% (inactive)"}, {"smiles": "CNCc1ccccc1Sc1cc(O)ccc1O", "inhibition": "41.3% (inactive)"}, {"smiles": "COc1ccc(Cl)cc1NC(=O)NC1CCCCC1", "inhibition": "-2.2% (inactive)"}, {"smiles": "Nc1ncc(-n2cncn2)c(-c2ccc(Cl)cc2)n1", "inhibition": "9.9% (inactive)"}, {"smiles": "O=C1NC(CCc2ccccc2)C(=O)N1Cc1ccc(Br)cc1", "note": "(centres undefined)", "inhibition": "10.5% (inactive)"}, {"smiles": "CCOc1ccc(NC(=O)CN2CCN(CC(=O)Nc3ccc4c(c3)OCCO4)CC2)cc1", "inhibition": "-12.8% (inactive)"}, {"smiles": "O=C(NC1CCCCC1)c1ccc(NS(=O)(=O)c2cccc3cccnc23)cc1", "inhibition": "-3.4% (inactive)"}, {"smiles": "CC1(C)CC(=O)C2=C(C1)OC(N)=C(C#N)C2c1ccccc1[N+](=O)[O-]", "note": "(centres undefined)", "inhibition": "47.5% (inactive)"}, {"smiles": "COC(=O)N/N=C/c1cc(Cl)c(OCc2ccc(F)cc2)c(OC)c1", "inhibition": "-6.1% (inactive)"}, {"smiles": "O=C(O)c1ccccc1NS(=O)(=O)c1ccc2c3c(cccc13)C(=O)N2", "inhibition": "-2% (inactive)"}, {"smiles": "CC(/C=N/NC(=O)CSc1nc2ccccc2n1C)=C\\c1ccco1", "inhibition": "58.6% (active)"}, {"smiles": "Cc1ccccc1/C=N\\NC(=O)c1ccccc1-n1cccc1", "inhibition": "15.6% (inactive)"}, {"smiles": "COc1ccc(/C=N/NC(=O)c2cccc(NC(C)=O)c2)c(C(=O)O)c1OC", "inhibition": "-6.4% (inactive)"}, {"smiles": "COc1cc(NCCC(=O)c2cccs2)c(OC)cc1Cl", "inhibition": "51.4% (active)"}, {"smiles": "Cn1c(=O)[nH]c(=O)c2[nH]c(N(Cc3ccccc3)Cc3ccccc3)nc21", "inhibition": "10.1% (inactive)"}, {"smiles": "COc1cc([N+](=O)[O-])cc2cc(C(=O)NC(C)(C)C)c(=O)oc12", "inhibition": "15.7% (inactive)"}, {"smiles": "O=C1C2C3C=CC(CC3)C2C(=O)N1/N=C/c1c(O)ccc2ccccc12", "note": "(centres undefined)", "inhibition": "70.3% (active)"}, {"smiles": "CCOC(=O)C(Cc1ccc(Cl)cc1Cl)c1ccno1", "note": "(centres undefined)", "inhibition": "0.3% (inactive)"}, {"smiles": "O=C(NC1CCCc2ccccc21)c1ccc(CNc2c(N3CCOCC3)c(=O)c2=O)cc1", "note": "(centres undefined)", "inhibition": "-6.9% (inactive)"}, {"smiles": "CC1CC(NC(=O)c2ncn[nH]2)CC(C)(C)C1", "note": "(centres undefined)", "inhibition": "-12.5% (inactive)"}, {"smiles": "O=C(/C=C/c1ccc(-c2ccccc2[N+](=O)[O-])o1)c1ccccc1", "inhibition": "47.3% (inactive)"}, {"smiles": "CCc1ccc(N2CSC3=C(C#N)C(c4cccs4)CC(=O)N3C2)cc1", "note": "(centres undefined)", "inhibition": "-68.6% (inactive)"}, {"smiles": "CCN1CCN(C(C(=O)NC2CCCC2)c2cc3c(cc2[N+](=O)[O-])OCO3)CC1", "note": "(centres undefined)", "inhibition": "46.2% (inactive)"}, {"smiles": "Cc1ccc(S(=O)(=O)CC2CSc3nc4ccccc4n32)cc1", "note": "(centres undefined)", "inhibition": "9.4% (inactive)"}, {"smiles": "CC(C)CN(C(=O)CN1CCN(c2ccc(O)cc2)CC1)c1c(N)n(CC(C)C)c(=O)[nH]c1=O", "inhibition": "52.3% (active)"}, {"smiles": "O=C(O)CCSc1nnc(COc2ccc([N+](=O)[O-])cc2)n1-c1ccccc1", "inhibition": "7.5% (inactive)"}, {"smiles": "COc1ccccc1/C=C/C(=O)Oc1cccc2cccnc12", "inhibition": "26.5% (inactive)"}, {"smiles": "O=C(N=Nc1ccc(NOC(=O)c2ccccc2Br)cc1)c1ccccc1O", "inhibition": "65.2% (active)"}, {"smiles": "CN1CCc2cc3c(c4c2[C@H]1[C@H](O)c1ccccc1-4)OCO3", "inhibition": "16.9% (inactive)"}, {"smiles": "O=C(Nc1cccnc1)C1CCCN(S(=O)(=O)c2ccccc2)C1", "note": "(centres undefined)", "inhibition": "-2% (inactive)"}, {"smiles": "CSc1ccc(/C=C/c2ccc3cccc(O)c3n2)cc1", "inhibition": "17.3% (inactive)"}, {"smiles": "COc1cc(C2C(C#N)=C(N)Oc3cc(C)n(CCN4CCOCC4)c(=O)c32)cc(OC)c1OC", "note": "(centres undefined)", "inhibition": "-11.7% (inactive)"}, {"smiles": "COc1ccc(-c2nc(S(=O)(=O)c3ccccc3)c(N3CCOCC3)o2)cc1", "inhibition": "3.3% (inactive)"}, {"smiles": "CCn1cc(C(=O)N2CCn3c(nc4ccccc43)C2)c(=O)c2ccc(C)nc21", "inhibition": "-2% (inactive)"}, {"smiles": "N/C(=N\\OS(=O)(=O)c1ccccc1)c1ccncc1", "inhibition": "-14.4% (inactive)"}, {"smiles": "COc1cc(-c2nc3ccccn3c2/N=C/c2ccccc2)ccc1O", "inhibition": "14.6% (inactive)"}, {"smiles": "COc1ccc(NC(=O)c2ccccc2NC(=O)CSc2ccccc2)cc1", "inhibition": "2.1% (inactive)"}, {"smiles": "CCN(CC)C(=O)Cn1cc(S(=O)(=O)CC(=O)NCCc2ccc(OC)c(OC)c2)c2ccccc21", "inhibition": "20.4% (inactive)"}, {"smiles": "CCOC(=O)c1c(-c2ccc(C)o2)csc1NC(=O)COC(=O)c1cccs1", "inhibition": "16.6% (inactive)"}, {"smiles": "O=C(CN(C(=O)CNC(=O)c1cccs1)c1ccc2c(c1)OCCO2)NC1CCCC1", "inhibition": "4.5% (inactive)"}, {"smiles": "CC(=O)Nc1ccc(/C=C(\\C#N)C(=O)NC2CCCCC2)cc1", "inhibition": "4.7% (inactive)"}, {"smiles": "CC(C)CCNC(=S)Nc1ccccc1F", "inhibition": "-14.2% (inactive)"}, {"smiles": "O=C(Nc1ccc([N+](=O)[O-])cc1)C1C(c2ccccc2)=C1c1ccccc1", "inhibition": "1.6% (inactive)"}, {"smiles": "Cc1ccc(OCC(=O)N/N=C\\c2c(C)[nH]n(-c3ccccc3)c2=O)c([N+](=O)[O-])c1", "inhibition": "-3.5% (inactive)"}, {"smiles": "COCCn1c(=O)c2c(nc3n2CCN3c2ccc(C)cc2)n(C)c1=O", "inhibition": "0.4% (inactive)"}, {"smiles": "COc1cc2cc(C(N)=O)c(N)nc2cc1OC", "inhibition": "-0.4% (inactive)"}, {"smiles": "CCC(=O)NC(c1ccc(N(C)C)cc1)c1c(O)ccc2ccccc12", "note": "(centres undefined)", "inhibition": "62% (active)"}, {"smiles": "CSc1nc2c(cc1C#N)CCCCC2", "inhibition": "-0.4% (inactive)"}, {"smiles": "N#CCSc1nnc(C2CCCCC2)n1-c1ccccc1", "inhibition": "11.9% (inactive)"}, {"smiles": "COCCn1c(N)c(C(=O)NCc2cccs2)c2nc3ccccc3nc21", "inhibition": "62.5% (active)"}, {"smiles": "Cc1nc2ccc(NC(=S)N3CCN(c4ccccn4)CC3)cc2nc1C", "inhibition": "18.3% (inactive)"}, {"smiles": "COc1ccc(C(=O)/C=C/Nc2ccc([N+](=O)[O-])cc2)cc1", "inhibition": "-10.3% (inactive)"}, {"smiles": "COc1cc(CNc2ccc(N3CCN(C(C)=O)CC3)cc2)ccc1OCc1ccccc1", "inhibition": "38.7% (inactive)"}, {"smiles": "CC(=O)N1c2ccccc2NC2=C(C(=O)CCC2)C1c1cccnc1", "note": "(centres undefined)", "inhibition": "6.7% (inactive)"}, {"smiles": "CCNC(=O)CC1C(=O)N(CC)C(=S)N1NC(=O)c1cccnc1", "note": "(centres undefined)", "inhibition": "-4.7% (inactive)"}, {"smiles": "CCN(CC)c1ccc(NC(=O)c2ccccc2)cc1S(=O)(=O)Nc1ccccc1OC", "inhibition": "9.4% (inactive)"}, {"smiles": "CCN(CC)C(=O)C(=O)Nc1ccc(OCc2ccccc2)cc1", "inhibition": "0.5% (inactive)"}, {"smiles": "CCOC(=O)c1nc(C)n(-c2cc(OC)c(Cl)cc2Cl)n1", "inhibition": "-10.2% (inactive)"}, {"smiles": "c1ccc(Nc2ccc3c4c(cccc24)CC3)cc1", "inhibition": "17.7% (inactive)"}, {"smiles": "CCNc1sc(C(=O)c2cccs2)c(N)c1-c1nc2ccccc2s1", "inhibition": "-5.3% (inactive)"}, {"smiles": "CCCN1C(=O)/C(=C\\C=C2/Sc3ccccc3N2CCO)SC1=S", "inhibition": "10.5% (inactive)"}, {"smiles": "C/C(=N\\N=C\\c1ccc(N(C)C)cc1)c1cccc([N+](=O)[O-])c1", "inhibition": "-128% (inactive)"}, {"smiles": "Cc1ccc(SCCNC(=O)CN(c2ccc3c(c2)OCO3)S(C)(=O)=O)cc1", "inhibition": "13.2% (inactive)"}, {"smiles": "COCc1ccc(CN2CCc3c([nH]c4ccccc34)C2CC(C)C)o1", "note": "(centres undefined)", "inhibition": "52% (active)"}, {"smiles": "C=CCNC(=S)Nc1cccc(NC(=S)NCC=C)c1", "inhibition": "5.5% (inactive)"}, {"smiles": "Oc1c(Br)cc2oc3c(c2c1CNCc1ccccc1)CCCC3", "inhibition": "2.3% (inactive)"}, {"smiles": "CCCCc1nnc(NC(=O)CSc2nc(N)cc(=O)[nH]2)s1", "inhibition": "51.1% (active)"}, {"smiles": "COc1cc(OC)cc(C(=O)NNC(=S)NCc2ccco2)c1", "inhibition": "-10.1% (inactive)"}, {"smiles": "O=[N+]([O-])c1ccc2oc(C3CCCCC3)nc2c1", "inhibition": "2.8% (inactive)"}, {"smiles": "O=C(Nc1cccc(NC(=O)c2ccc3c(c2)OCO3)c1)c1ccccc1", "inhibition": "6.5% (inactive)"}]}]}
